Experimental data taken from PubChem BioAssay AID1490 (National Center for Advancing Translational Sciences (NCATS), 2009).
Out of some 310,000 compounds screened, about 11,000 (3.5%) were called active. Roughly 4% stayed inconclusive and do not appear here. The call rests on the fitted dose curve; in most records, active means well fitted inhibition curve with a large enough effect; inconclusive means small, poorly fitted or top-dose-only effect, or another doubt; inactive means no such curve, though single readings can be large or run the other way. This excerpt belongs to a sample that is enriched for actives. Some structures have more than one record in an assay (separate samples or runs), and their calls can disagree.

These compounds were tested against 4'-phosphopantetheinyl transferase ffp (Bacillus subtilis) (UniProt Q9F4F7) (assay: qHTS Assay for Inhibitors of Bacillus subtilis Sfp phosphopantetheinyl transferase (PPTase)). Details: Biochemical Sfp PPTase activity.
How it was run: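 Step 1, compound plus 15 nM Sfp-PPTase, 15 min, room temperature. Step 2, add rhodamine-CoA (5 uM) and BHQ-2-YbbR (12.5 uM). Step 3, read 525/598 nm fluorescence at 0 and 30 min.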
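Further: the enzyme is Sfp with the accession as filed and its product quenches rhodamine fluorescence.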
Potency means the concentration at half of the fitted maximal effect.
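Wherever Largest response in the series, negative = inhibition is given: 0% = enzyme reaction without inhibitor and -100% = no enzyme wells.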

Largest response in the series, negative = inhibition, inactive:
Cn1c(SCC(=O)N2CCCCC2)nc2c(c1=O)SCC2 15.7%
O=C(N/N=C/c1ccccn1)c1cccc(NC(=O)c2ccc(Cl)cc2)c1 10.1%
Cn1c(CNc2nc(-c3ccccc3)cs2)nnc1SCC(=O)c1ccccc1 3.73%
Cc1cc2[nH]ncc2cc1NC(=S)NC(=O)c1ccccc1 1.08%
Cc1sc2ncn(CC(=O)NCCCC(=O)N(C)Cc3ccccc3)c(=O)c2c1C 13.5%
O=C(Nc1nnc(-c2ccc(F)cc2)s1)c1c(F)cccc1Cl 11.5%
CN(C(=O)c1cccc([N+](=O)[O-])c1)c1ccccc1C(=O)NCc1ccccc1 15.3%
CCCCNC(=O)CCn1nc(-c2ccc(Cl)cc2)ccc1=O 10.2%
CCc1cccc(C)c1N1C(=O)CN(Cc2ccccc2)C1=S 13.8%
Cc1cc(=O)oc2c3c(cc(OCC(=O)NCCC(=O)N[C@@H](C)C(=O)O)c12)OC(C)(C)CC3 2.46%
CCN1C(=O)/C(=C2/Sc3ccccc3N2CCCS(=O)(=O)O)SC1=S 8.36%
O=C(NCCc1cccc(F)c1)C1CCCN(c2nc3ccccc3s2)C1 (stereo not drawn) -6.45%
NS(=O)(=O)c1cccc(NC(=O)CN2CCCc3ccccc32)c1 17%
Cc1ccc(S(=O)(=O)NNC(=O)/C=C/c2cccc(F)c2)cc1 9.18%
Cc1noc(NS(=O)(=O)c2ccc(NC(=O)c3oc4ccc(F)cc4c3C)cc2)c1C 14.6%
O=C1C(=O)N(CCCO)C(c2ccccc2)/C1=C(\O)c1ccc(Br)cc1 (stereo not drawn) 6.17%
CC(O)c1nc2c(c(=O)n(C)c(=O)n2C)n1C (stereo not drawn) 11.9%
CN(CCO)c1ccc(/C=N/Nc2nncc3ccccc23)cc1 6.72%
Cc1ccc2c(=O)cc(C(=O)NCCc3ccc(S(N)(=O)=O)cc3)oc2c1C 15.4%
O=C(CC1C(=O)NCCN1C(=O)c1ccc([N+](=O)[O-])cc1)Nc1cccc(Cl)c1 (stereo not drawn) 5.33%
Cc1cccc(N2C(=O)c3ccc(C(=O)Nc4cccc(C(=O)O)c4)cc3C2=O)c1 8.86%
CCOC(=O)C1=C(c2ccccc2)NC(=O)NC1c1cc(OCC)c(O)c([N+](=O)[O-])c1 (stereo not drawn) 10.9%
CN(CC(=O)Nc1ccc(Cl)cc1)C(=O)CNC(=O)c1ccc2ccccc2c1 1.11%
CC(=O)N(CCCN(C)C)c1nc2ccc(C)cc2s1 15.8%
O=C(NC(=S)Nc1ccc(S(=O)(=O)N2CCOCC2)cc1)c1ccccc1[N+](=O)[O-] -9.64%
COc1cccc(-c2noc(C3CCCN(C(=O)c4ccc(F)cc4)C3)n2)c1 (stereo not drawn) 12.5%
Cc1ncn(C23CC4CC(CC(O)(C4)C2)C3)n1 17.6%
O=C(C1CCCO1)N1CCN(S(=O)(=O)c2ccc(Br)cc2)CC1 (stereo not drawn) -3.46%
O=C(O)C1CCCN1C1=NS(=O)(=O)c2ccccc21 (stereo not drawn) 13.1%
COc1ccc(N2C(=O)CC(N3CCC(C(N)=O)CC3)C2=O)cc1 (stereo not drawn) -13.3%
COC(=O)c1ccc(COc2ccc(/C=C/C(=O)c3ccc(OC)c(CSCC(=O)O)c3)cc2OC)cc1 -20.4%
O=C(Nc1ccncc1)Nc1ccc(F)cc1 14.5%
CC(=O)c1c(-c2ccccc2)c2ccccc2[nH]c1=O 28.5%
O=C(NCc1ccccc1Cl)c1ccc2c(=O)n(CC3CCCO3)c(=S)[nH]c2c1 (stereo not drawn) 12.5%
CC(=O)NCCC(=O)Nc1cc(S(=O)(=O)N2CCOCC2)ccc1N1CCOCC1 23.2%
O=C(NCCc1ccccc1Cl)C1CCC(=O)N(CCCc2ccccc2)C1 (stereo not drawn) -2.68%
CSCCC(NS(=O)(=O)c1ccc(C)cc1)C(=O)NCCc1c[nH]c2ccccc12 (stereo not drawn) 6.95%
CCOc1cc(N2CCOCC2)c(OCC)cc1NC(=O)COc1cccc2cccnc12 1.6%
COc1cccc(C(=O)Nc2nnc(S(=O)(=O)N3CCCCC3)s2)c1 6.22%
O=C(Nc1ccnn1C1CCN(C/C=C/c2ccc(F)cc2)CC1)C1CCCC1 -2.59%
C=CCn1c(=S)[nH]c2nc3c(cc2c1=O)COC(C)(C)C3 -7.89%
COc1ccc(CNC(=O)C2CCN(C(=O)c3ccco3)CC2)cc1 5.46%
CCC(=O)Nc1ccc(-c2ccc(N3CCCCC3)nn2)cc1 14.4%
COc1cc(C)cc(CN2CCC(Cc3ccccc3)CC2)c1O 15.6%
O=C(O)C1CC=CC2CCN(C3CCCCC3)C(=O)C21 (stereo not drawn) 40%
COC(=O)c1ccc(CN2C(=O)NC(c3ccccc3)(c3ccccc3)C2=O)o1 23.7%
COc1ccc(N2CCN(S(=O)(=O)c3cc(Br)cnc3N)CC2)cc1 7.84%
Cc1cc(OC(=O)c2ccc(OC(C)C)cc2)c([N+](=O)[O-])c(=O)[nH]1 16.6%
Cc1nc(COc2cc3oc(=O)cc(C)c3cc2Cl)cs1 -11.1%
O=S(=O)(NC1CC2CCC1C2)c1ccc(Cl)cc1 (stereo not drawn) 6.14%
COc1ccc(NC(=O)CSc2ccc(-c3ccco3)nn2)c(OC)c1 -27.4%
Cc1ccc(OC(=O)c2cncc(Br)c2)c(C)c1 -4.31%
COC(=O)Nc1ccc(S(=O)(=O)Nc2cc(OC)nc(OC)n2)cc1 -10.4%
COC(=O)[C@@H]1CC2=CC(=O)CC[C@]2(C)[C@@]23O[C@@H]2C[C@@]2(C)[C@@H](CC[C@@]24CCC(=O)O4)[C@H]13 10%
O=C(NCCCO)c1cc2c([nH]c3ccccc32)c(-c2ccc(F)cc2)n1 -19.4%
COc1ccc(N2CCN(C(=O)c3cn(C)c4ccc(S(=O)(=O)N5CCOCC5)cc4c3=O)CC2)cc1 1.25%
O=C(Nc1cccc(C(F)(F)F)c1)c1cc(Br)cc(Br)c1O -10.2%
CCc1ccccc1NC(=O)CSc1nnc([C@@H](NC(=O)OC(C)(C)C)C(C)CC)o1 (stereo partly drawn) 6.3%
O=C(CN1CCN(c2ccccc2)CC1)Nc1ccc(F)cc1 7.85%
COc1ccc(C(=O)COC(=O)Cn2cnc3c2c(=O)n(C)c(=O)n3C)c(OC)c1 2.93%
Nc1nc(Nc2ccccc2)nc(NCCO)c1[N+](=O)[O-] 13.5%
CCCCOP(=O)(c1ccc(N(C)C)cc1)C(O)c1cc(OC)ccc1OC (stereo not drawn) 4.86%
CN1CCN(C(=O)C2C3C=CC(C3)C2C(=O)O)CC1 (stereo not drawn) -2.06%
O=C(c1ccncc1)c1ccc([N+](=O)[O-])cc1 13.2%
CN(C)CCN(Cc1ccccc1)S(=O)(=O)c1csc(C(N)=O)c1 4.81%
O=C(O)CCC(=O)N(Cc1ccccc1)Cc1ccccc1 17.6%
CC(C)C(=O)NCC(c1cccs1)S(=O)(=O)c1ccc(F)cc1 (stereo not drawn) 0.881%
CCOC(=O)C1(Cc2ccccc2C)CCCN(C(=O)CN2C(=O)CSC2=O)C1 (stereo not drawn) 3.9%
NC(=O)C[C@@H]1NC(=O)CNC(=O)c2cc([N+](=O)[O-])cc(I)c2NCCC(C(N)=O)NC1=O (stereo partly drawn) -12.4%
CCOc1ccc(N/C=C/C(=O)c2cc(OC)c(OC)c(OC)c2)cc1 -7.21%
Cc1cc(C)nc(N/N=C/c2ccncc2)n1 -9.4%
CCOc1cccc(/C=N/NC(=S)NCCN2CCOCC2)c1O 9.81%
FC(F)(F)Oc1ccc(NC(=S)NCc2ccccc2)cc1 7.74%
CCOc1ccc(Cn2nnc(C(=O)NCc3ccccc3)c2N)cc1 9.87%

Potency, active:
O=c1nc2s/c(=C\c3ccco3)c(=O)n2nc1Cc1ccccc1 28.2 µM
CCN1C(=O)/C(=C2/Sc3ccccc3N2CCCS(=O)(=O)O)SC1=S 79.4 µM
CCN1CCN(C(c2cccnc2)c2cc(Cl)c3cccnc3c2O)CC1 (stereo not drawn) 39.8 µM
O=C1Nc2cc(C(=O)N3CCN(c4ccc(F)cc4)CC3)ccc2NC1CSCc1cccc(F)c1 (stereo not drawn) 44.7 µM
NC(=O)c1c(NC(=O)CSc2nnc(-c3ccco3)n2N)sc2c1CCCC2 5.62 µM
O=S(=O)(NC(=S)Nc1ccccc1)c1ccc(F)cc1 20 µM
CCCCCCC(=O)N(O)C1CC(=O)N(c2ccccc2)C1=O (stereo not drawn) 7.08 µM
COc1ccc(CCN2C(=O)CC(N3CCC(C(N)=O)CC3)C2=O)cc1OC (stereo not drawn) 50.1 µM
O=[N+]([O-])c1ccccc1/C=N/n1c(COc2ccccc2)n[nH]c1=S 56.2 µM
C/C(=N\Nc1ncc(Cl)cc1Cl)c1cccs1 39.8 µM
O=C1C(c2ccccn2)=[N+]([O-])c2ccccc21 56.2 µM
O=c1oc2ccccc2cc1-c1cn(-c2ccccc2)c(=S)[nH]1 35.5 µM
Cn1nnc(NC(=S)NC(=O)c2ccccc2)n1 35.5 µM
O=C1CC(Sc2ncn[nH]2)C(=O)N1c1ccccc1 (stereo not drawn) 56.2 µM
O=C(Nc1ccccc1)c1nnsc1S(=O)(=O)c1ccc(Cl)cc1 11.2 µM
COc1cc(Cl)c(C)cc1NC(=O)CSc1nnc(-c2ccco2)n1CC(C)C 44.7 µM
Cc1ccc(N2C(=O)CC(Sc3ncn[nH]3)C2=O)cc1 (stereo not drawn) 56.2 µM
CCN(CC(=O)Nc1cccc(S(N)(=O)=O)c1)Cc1nc2ccccc2c(=O)[nH]1 50.1 µM
O=C1CSC(=S)N1/N=C/c1ccc(O)c([N+](=O)[O-])c1 39.8 µM
